CYP2C19 activ = increases human CYP2C19 enzyme activity; P33261; recombinant CYP2C19, luciferin-H EGE luminescence; hits give high values; 0 = fully inhibited enzyme, 1 = untreated enzyme; activation factor at 5 µM; 96,000 tested, under 10 active; AID 1025;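 active = activation factor of at least 2 at 5 µM in the primary screen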;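 also: 0 = wells with 2.5 mM tranylcypromine and 1 = vehicle-only wells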
Plk1 PBD FP = inhibitors of human Plk1 polo box domain binding | Plk1 PBD phosphopeptide binding, fluorescence polarization | inhibition, %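 (tested at about 20 µM)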 | AID 693 | 97,000 compounds, 0.13% hits; in the data active = inhibition above about 34%, passing the limit was not always enough
Target sequence (P53350 whole entry, looked up, the tested form may be a part): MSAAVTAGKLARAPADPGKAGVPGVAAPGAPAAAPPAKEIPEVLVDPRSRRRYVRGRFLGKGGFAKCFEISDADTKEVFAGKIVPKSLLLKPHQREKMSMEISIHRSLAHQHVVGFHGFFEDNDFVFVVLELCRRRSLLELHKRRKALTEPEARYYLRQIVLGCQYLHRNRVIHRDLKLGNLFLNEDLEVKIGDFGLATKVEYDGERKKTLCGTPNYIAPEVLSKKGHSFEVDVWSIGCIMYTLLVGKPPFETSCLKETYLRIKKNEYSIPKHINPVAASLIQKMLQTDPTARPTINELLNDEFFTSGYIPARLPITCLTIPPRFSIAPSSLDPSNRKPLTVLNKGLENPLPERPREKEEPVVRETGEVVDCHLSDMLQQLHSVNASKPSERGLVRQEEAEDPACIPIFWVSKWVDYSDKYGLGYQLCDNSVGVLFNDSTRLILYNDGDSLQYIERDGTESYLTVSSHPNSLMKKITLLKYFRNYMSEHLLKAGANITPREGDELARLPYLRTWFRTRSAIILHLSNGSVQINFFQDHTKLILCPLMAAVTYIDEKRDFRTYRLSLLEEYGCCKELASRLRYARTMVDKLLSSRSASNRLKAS
CYP2C9 act = increases human cytochrome P450 2C9 activity; P11712; recombinant CYP2C9, luciferin-H conversion, luminescence; hits give high values; factor 1 = untreated enzyme, 0 = blocked; activation factor at 5 µM; 96,000 compounds, 1.4% hits; AID 1024;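 active = activation factor of 2 or more for CYP2C9 at a 5 µM dose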;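 also: 0 = sulfaphenazole-blocked wells and 1 = vehicle-only wells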
CYP2C9 inh = blocks human cytochrome P450 2C9; inhibition, % at 5 µM; 96,000 compounds, 20% hits; CYP2C9 Supersomes, luciferin-H conversion, luminescence;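 active = blocking of liver enzyme CYP2C9 beyond about 50% at 5 µM, limit read from the data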
PLK1 kinase inh = PLK1 (human) kinase inhibition. inhibition, % at 10 µM. AID 619. 97,000 compounds, 0.53% hits. recombinant PLK1 kinase, TR-FRET peptide phosphorylation;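 active = inhibition of 50% or more in the single-concentration screen; inactive = inhibition below 50%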;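 also: 0% = DMSO max control and 100% = H-89 dihydrochloride min control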
CYP2C19 inh = inhibitors of human CYP2C19; inhibition, % at 5 µM; P33261; 96,000 compounds, 21% hits; CYP2C19 Supersomes, luciferin-H EGE luminescence, 30 min;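 active = CYP2C19 inhibition above a set limit at 5 µM in the primary screen, cut at about 50% in these data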;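 also: plate controls were negative control wells for no effect and 2.5 mM tranylcypromine positive control for full effect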
An asterisk follows results filed as active; x = not tested or not shown. Rows were chosen to be rich in hits. Some 28% of all compounds tested hit in one or more screens of this group.

SMILES	CYP2C19 activ	Plk1 PBD FP	CYP2C9 act	CYP2C9 inh	PLK1 kinase inh	CYP2C19 inh
Cc1cc(C)nc(SCCc2ccncc2)n1	0.3	x	0.6	40	x	73*
O=C(NCc1ccccn1)C1CCC(=O)N1C1CCCC1 (stereo not given)	x	-11	x	x	-4	x
O=[N+]([O-])c1ccc(O)c(-c2nc(-c3ccccc3)c(-c3cccs3)[nH]2)c1	0.9	24	0.1	92*	7	11
O=C(Cn1nnc(-c2ccccc2NC(=O)c2ccccc2F)n1)NCc1ccco1	0.9	-30	0.5	49	-14	9
CCCNS(=O)(=O)c1ccc(OCC(=O)NCCCOC)cc1	x	6	x	x	-12	x
Cc1c2cccn2cc[n+]1C	1.1	-8	1.2	-22	-6	-6
CCN(CCCNc1ncnc2nc[nH]c12)c1cccc(C)c1	0.2	x	0.2	78*	x	83*
CN(C)c1ccc(-c2nn3c(C4CCCCC4)nnc3s2)cc1	0.5	-20	0.5	55*	-13	52*
O=C(CNS(=O)(=O)c1ccc2ccccc2c1)OCc1nnc(-c2ccccc2)o1	1	15	0.9	9	-9	3
Cc1nc2nc(SCC(=O)N3CCOCC3)nn2c(C)c1Cc1c(F)cccc1Cl	0.8	x	0.5	53*	x	18
COc1cc(/C=C(/C(=O)c2cccs2)c2nc3ccccc3[nH]2)ccc1O	0.8	18	0.5	55*	1	23
N#Cc1cc(-c2ccccc2)c[nH]c1=O	1.1	7	0.9	11	-10	-9
Cc1cccc(NC(=O)NCC(F)(F)F)n1	1.1	4	0.9	11	2	-9
O=C(NC1CCCc2ccccc21)C1CCC(CNc2c(N3CCOCC3)c(=O)c2=O)CC1 (stereo not given)	1.2	x	1.1	-5	x	-18
Cc1cccc(C(=O)N2CCN(Cc3ccc4c(c3)OCO4)CC2)c1	0.1	-4	0.6	38	-1	92*
O=S1(=O)c2ccccc2N=NN1Cc1cc(Cl)cc(Cl)c1	0.7	37	0.5	54*	-9	33
Cc1onc(-c2ccccc2)c1C(=O)n1nnc2ccccc21	0.6	10	0.4	56*	-15	37
CC(C)C(=O)NCCCc1ccccc1	0.8	11	0.9	9	-7	24
CCOC(=O)C1=C(C)NC(=O)NC1c1cn(-c2ccccc2)nc1-c1cccs1 (stereo not given)	0.4	x	0.2	80*	x	56*
O=C(OCn1nnc2ccccc2c1=O)c1cccnc1	0.8	0	0.9	5	-1	17
Cc1ccc(S(=O)(=O)N(C)c2ccc(C(=O)N3CCC(C(N)=O)CC3)cc2)cc1	1	-17	0.9	9	-1	4
O=C(CN1C(=O)COc2ccccc21)c1ccc(Cl)cc1	0	x	0.1	86*	x	98*
CCCCCCCCCOC(=O)C(CC(=O)O)N1CCOCC1 (stereo not given)	1	11	0.2	77*	-4	4
COc1ccc(N2CCN(C(=N)/C(C(C)=O)=C(\C)O)CC2)cc1	1.2	-19	1.1	-14	1	-19
N#Cc1cn(CC(=O)N2CCCC2)c2ccccc12	0.8	9	0.9	13	-4	24
SMILES	CYP2C19 activ	Plk1 PBD FP	CYP2C9 act	CYP2C9 inh	PLK1 kinase inh	CYP2C19 inh
COc1ccc(N(CC(=O)N2CCc3ccccc3C2)S(C)(=O)=O)cc1	0.8	-21	1	1	-5	18
O=C(CCc1nc2ccccc2[nH]1)Nc1ccccc1	0.4	x	0.7	33	x	62*
COC(=O)c1ccc(NC(=O)CN2CCN(c3ccc(Cl)cc3)CC2)cc1	1	x	1	4	x	4
COc1cc(Cl)cc(NC(=O)CCN2CCN(C)CC2)c1	1.1	0	1.1	-13	-4	-11
CCc1c(C)nc(N)n2c(SCC(=O)Nc3ccccc3)nnc12	0.9	20	0.8	18	-2	14
COC(=O)c1ccc(NC(=O)CSCc2ccccc2C)cc1	0.1	-4	0.1	92*	-3	94*
CC(=O)N1CCN(c2cc(N3CCc4ccccc4C3)c(F)cc2[N+](=O)[O-])CC1	0.6	11	0.5	54*	-6	37
Cc1onc(-c2ccccc2Cl)c1C(=O)NCc1ccccc1	0.1	0	0.4	58*	-2	88*
O=C(Nc1ccccc1Oc1ccccc1)c1ccc(Br)o1	0.8	-12	0.9	7	2	21
COc1ccccc1NC(=O)C1=C(C)NC2=C(C(=O)CCC2)C1c1ccc2c(c1)OCO2 (stereo not given)	0.4	-12	0.5	47	31	63*
C/C(NC(=O)c1cccs1)=C1\C(=O)C[C@@H]2[C@H]1C2(C)C	0.6	9	0.8	17	-5	39
COC(=O)CCCCCNc1ccc(C(=O)OC)cc1N	0.2	-4	0.8	16	-12	84*
Cc1cccc(N2CCN(C(=O)C3CCN(S(=O)(=O)c4cccc5cccnc45)CC3)CC2C)c1 (stereo not given)	0.1	-25	1.3	-32	-7	85*
OC(CCCCN1CCCCC1)c1ccccc1 (stereo not given)	1	6	1	-4	-14	-4
CC(=O)c1cccc(NC(=O)N2CCCC2C(=O)NCc2ccccc2)c1 (stereo not given)	0.8	x	1.1	-8	x	16
COC(=O)C1=C(C)NC(=O)/C1=C\c1cc(C)n(-c2c(C)cccc2C)c1C	0.6	-11	0.4	56*	0	44
O=C(NC1CC2CCC(C1)N2C(=O)NCc1ccccc1)NC12CC3CC(CC(C3)C1)C2 (stereo not given)	0.9	-19	1	2	-4	11
CCCCc1ccc(NC(=O)CN2NS(=O)(=O)c3ccccc3C2=O)cc1	0.8	-15	0.5	49	-13	19
CCOC(=O)c1[nH]c2ccc(OC)cc2c1NC(=O)CN1CCC2(CC1)OCCO2	0.6	-4	0.9	12	20	35
Cc1sc2nc(SCC(=O)N(CCO)CCO)n(C3CCCCC3)c(=O)c2c1C	1	-23	0.8	16	-6	4
O=C1CCCC2=C1C(c1ccccc1)CC(=O)N2c1ccccc1 (stereo not given)	0.2	0	0.9	6	-2	78*
O=C(c1ccco1)N1CCN(C(=O)c2cc(-c3ccccn3)nc3ccc(Cl)cc23)CC1	0.5	-35	0.1	88*	-6	53*
Cc1ccc(/C=C2/SC(=S)N(CCC(=O)N3CCN(c4ccccc4)CC3)C2=O)cc1	0.8	13	0.8	25	-5	22
CCn1cc(Br)c(C(=O)NN)n1	0.9	-9	1.2	-23	-2	8
CN(C)S(=O)(=O)c1cccc(C(=O)OCC(=O)Nc2sccc2C(N)=O)c1	x	7	x	x	-3	x
O=S(=O)(Nc1nc2ccc(S(=O)(=O)N3CCCC3)cc2s1)c1ccc(F)cc1	1	7	0	100*	-15	2

Screening results as filed in PubChem BioAssay.
